ChEMBL document CHEMBL4513216, “Probing the Open Global Health Chemical Diversity Library for Multistage-Active Starting Points for Next-Generation Antimalarials” (ACS Infect Dis, 2020)
The whole screen tested about 68,000 compounds, of which about 2,700 (4%) showed an effect of 50% or more. This excerpt belongs to a sample that is enriched for strong results.

The compounds below were run on Plasmodium berghei (assay: Screen against P. berghei liver stage (PbLuc), transformed with Luciferase, at 2uM). Settings: tested at 2 uM.
Format: functional, HepG2

SMILES | INHIBITION
CCC1CN(CC(=O)NCCC#N)CCO1 (stereo not drawn) | 21.72%
CC1CN(S(=O)(=O)c2ccc(C(=O)NCC(F)F)cc2)CCCO1 (stereo not drawn) | 9.21%
O=C1CCSCC(C(=O)N2CCCC2)N1 (stereo not drawn) | 19.35%
CN1Cc2nc[nH]c2C[C@H]1C(=O)NC1CCCCC1 | 60.6%
CCc1ccc(C(=O)N2CCCC2c2nnc3n2CCCCC3)o1 (stereo not drawn) | 17.33%
O=C(NCCCn1cccn1)C1CCC(=O)N(Cc2ccccc2F)C1 (stereo not drawn) | 12%
Clc1ccc(C2(CNC3=NCCN3)CCCC2)cc1 | 6.85%
COCCNc1ncc(-c2cc(C)no2)c(-c2ccco2)n1 | -29.24%
Cc1csc(NC(=O)CN2CCc3c(nc(C4CC4)n3C)C2)n1 | -1.02%
Cc1oc(-c2nc(C#N)c(N(C)C)o2)cc1S(=O)(=O)N1CCCC1 | -20.66%
COc1c(CNC2CCCOc3ccccc32)c(C)nn1C (stereo not drawn) | -18.88%
CCOc1ncccc1Cn1cc(-c2nccn2C)nn1 | -3.38%
Cc1ccc2c(c1)C(=O)NCC1(CCN(C(=O)c3scnc3C)CC1)O2 | -2.31%
CCOc1ccc(C(F)(F)F)cc1NC(=O)N1CCC(C(N)=O)CC1 | -3.17%
CCC(O)CNc1ccc(-c2nc(CC(C)C)no2)cn1 (stereo not drawn) | 69.71%
CCO[C@H]1COC[C@@H]1NC(=O)c1c[nH]nc1C1CCCCC1 | -73.93%
CN(CCc1ccncc1)CCc1nccs1 | 78.24%
CCOCc1nc2c(c(NCCNC(C)=O)n1)CCN(C(C)=O)CC2 | 18.28%
Cn1cc(CN2C[C@@H]3COC[C@]3(CNC(=O)c3ccco3)C2)cn1 | 67.67%
Cc1cc(N(C)C)nc(C2(C)CCCN2C(=O)c2cncnc2C)n1 (stereo not drawn) | 14.05%
CC(C)N(CC(N)=O)CC(=O)NCCc1c(F)cccc1F | 37.18%
O=C(NCCCn1ccnn1)C1CCCN(C2CCCC2)C1 (stereo not drawn) | 27.11%
Cc1nc(CCN)cc(N2CCC(O)(c3ccc(Cl)cc3)CC2)n1 | 11.38%
c1ccc(-c2ncn(CCCN3CCOCC3)c2-c2ccncc2)cc1 | 64.9%
CCN(CCN(C)C)c1nc(CCN)nc2sc(C)c(C)c12 | -6.77%
CCOc1ccc(C(=O)N2CCCC2c2cnn(C)c2)cn1 (stereo not drawn) | -1.02%

SMILES | INHIBITION
CCCc1nc(CNc2ccc(F)c(F)c2)no1 | -48.48%
O=C(N1CCCC1)N1CCN(c2ccc(Cl)nn2)C(=O)C1 | 11.51%
Cc1nnc(NC(=O)CN2CCc3nn(C)c(=O)cc3C2)s1 | 23.27%
FC1(F)CCN(Cc2cccnc2)CC12CCN(c1ccccn1)C2 (stereo not drawn) | 3.35%
O=C(NCC(=O)N1CCCC(n2cncn2)C1)OCc1ccccc1 (stereo not drawn) | 21.64%
Cc1cnn(CCNCc2c(C(C)C)nn(C)c2Cl)c1 | 31.81%
Cn1c(=O)c2c(n3ncnc13)NC(=O)CC2c1cccc(Br)c1 (stereo not drawn) | -13.28%
Cc1nc2ccnn2c(C)c1CCC(=O)N1CCN(C2CC2)CC1 | 26.4%
C[C@@H]1CN(CC(C)(C)N2CCOCC2)C[C@@]1(O)C1CC1 | -10.59%
CSc1ccc(NCC(=O)NCC2CC2)cc1F | 55.66%
Cc1ncsc1CCN(C)C(=O)CN1CCCCCC1=O | 24.36%
COc1ccc(-c2ncc(-c3nccn3CCN(C)C)cn2)cc1 | 10.63%
CC(C)(C)C(NC(=O)CCS(C)(=O)=O)c1ccc(F)cc1F (stereo not drawn) | 41.84%
O=C(c1cccc(O)c1)N1CCN(Cc2nnc(C3CCC3)o2)CC1 | 1.41%
Cc1noc(C)c1CCC(=O)NC(C)c1nnc2n1CCC2 (stereo not drawn) | 20.31%
Cc1nc(CN2CCCC(NCc3cccc4ccccc34)C2)no1 (stereo not drawn) | 29.54%
CCn1cc(NC(=O)NCC(O)c2ccccc2)cn1 (stereo not drawn) | 20.28%
Cc1cnn(CC(C)NCc2cccnc2)c1 (stereo not drawn) | 8.13%
CCCn1cc(NC2CCSCC2)cn1 | 46.58%
CCn1c(CN2CCCN(C(=O)OC)CC2)nc2c(F)cccc21 | 20.28%
N#CCCN(C(=O)CN1CCCC1c1cccs1)c1ccccc1F (stereo not drawn) | -13.06%
CC(C)(Oc1ccc(F)cc1)C(=O)NCc1ccco1 | 58.14%
O=C(c1c[nH]c(=O)cn1)N1C[C@H]2CC[C@@H](C1)N(Cc1ccccc1)C2 | 24.51%
Cn1c(=O)[nH]c2cc(C(=O)OCC(F)F)ccc21 | -67.78%
Cc1ccc(CN(CCCn2ccnc2)Cc2c(F)cccc2F)s1 | 36.26%
COc1ccc(NC(=O)NCCCn2nc3ccccn3c2=O)cc1 | -12.82%

SMILES | INHIBITION
O=S(=O)(c1ccccc1F)N1CCC(Oc2cccnn2)CC1 | 51.31%
CCOCCN1CCO[C@H]2[C@H](OCc3ccccn3)CC[C@@H]21 | 55.07%
CN(Cc1ccco1)[C@@H]1CN(Cc2ccc(F)cc2)C[C@@H]2CCCO[C@@H]21 | 29.73%
O=C(Nc1cc(-c2ccccc2)on1)N1CCN(CCO)CC1 | 45.19%
O=C(NCc1cc(C2CC2)n(C2CCCC2)n1)C1CC1 | 14.47%
Cc1nc(C)n(CC2CCCCN2CC(=O)Nc2cc(C)on2)n1 (stereo not drawn) | 64.16%
Cn1nc2c(cc1=O)CN(c1ncnc3ccsc13)CC2 | -37.96%
CC(NC(=O)CCn1cccn1)c1cn(-c2ccccc2)nn1 (stereo not drawn) | 2.26%
COc1cc(C)nc(N2CCN(C(=O)CCc3cscn3)CC2)n1 | -8.58%
Cc1cc(-c2cc(C3CCOC3)c(C#N)c(N)n2)ccc1Cl (stereo not drawn) | 21.33%
Cc1ccc(N2CCN(C3CCc4ccccc4C3)CC2)nn1 (stereo not drawn) | 30.66%
CC(C)n1cc(-n2cc3nc(N4CCOCC4)[nH]cc-3c2=O)cn1 | 53.22%
Cc1ccc(C(=O)NCCNC(=O)c2cncnc2C(C)C)cc1F | 57.34%
Cc1nc(Nc2ccccn2)cc(N2CCN(S(C)(=O)=O)CC2)n1 | 18.99%
Cc1nn(C)c(N(C)C)c1CNCc1cccc(Cn2cccn2)c1 | 50.32%
Cc1c(Br)cccc1C(=O)NCC1CCNCC1 | 5%
Cc1cc(O)ccc1-c1cc(-c2cnn(C)c2C2CC2)c(C#N)c(N)n1 | 7.06%
Cc1nc(C)c(CNC(=O)N2CCc3ccccc3C2CO)s1 (stereo not drawn) | 5.98%
Cc1ccc2c(C)c(C(=O)NCc3csc(N)n3)oc2c1 | -27.36%
N#Cc1cccc(C(=O)N2CCCC(O)(CO)CC2)c1 (stereo not drawn) | 16.82%
Cc1nnc2n1CCN(C(=O)c1cnc3c(cnn3CC(C)C)c1)C2 | 56.89%
CC(C)Cc1noc(CN(C)C[C@]2(O)CCCN3CCCC[C@@H]32)n1 | 58.09%
CC(c1nc(C2CC2)no1)N1CCN(Cc2nnc(C3CC3)o2)CC1 (stereo not drawn) | 49.01%
O=C1CCCC2=Nc3nonc3NC(c3ccc(Cl)cc3Cl)C12 (stereo not drawn) | -53.9%
CN(C)Cc1cccc(C(=O)N2CCCC(n3cncn3)C2)c1 (stereo not drawn) | 21.39%
COCC1CN(Cc2ccc(C)o2)Cc2cnn(CC3CCOCC3)c21 (stereo not drawn) | -24.39%

SMILES | INHIBITION
Cc1nc(CCCNC(=O)C2CC(=O)N(C3CC3)C2)sc1C (stereo not drawn) | -52.42%
Cc1nc(C2CCCN(C(=O)c3ccoc3)C2)no1 (stereo not drawn) | -3.64%
Cc1nn(C)c(C)c1C1CCCN1Cc1cccc(C(N)=O)c1 (stereo not drawn) | 15.91%
Cc1ccc2c(c1)C1(CCN(C(N)=O)CC1)CN2CC1CC1 | 52.12%
CN(C)Cc1ccccc1CN(C)C(=O)c1ccoc1 | 16.49%
CCOC(=O)C1CCN(Cc2csc(-c3ccc(C)o3)n2)CC1 | -0.76%
CCC(O)CN1CCN(C(=O)c2ccn(-c3cccc(F)c3)n2)CC1 (stereo not drawn) | 52.3%
CC(=O)N1Cc2ccccc2C[C@H]1C(=O)N(C)Cc1ccccn1 | 58.12%
COCc1nc(-c2ccnc(N3CCNCC3)n2)no1 | -8.07%
CCOC(=O)c1cc2n(n1)CCCO2 | 4.95%
CN1CCN(CC(NCc2ccc(F)c(F)c2)c2ccccc2)CC1 (stereo not drawn) | 12.57%
Cc1cc(CN2CCC(c3ccnn3CCO)CC2)no1 | 20.28%
CC(=O)Nc1ccc(-n2cncn2)c(F)c1 | 8.5%
Cc1cccc(CN2CCCC2c2cccc(CCC(=O)O)n2)c1 (stereo not drawn) | -46.81%
Cn1c(CN2CCC(OCc3cccnc3)CC2)cc2ccccc21 | 29.36%
Fc1cccc(CN2CCOC3(COCCN(CC4CC4)C3)C2)c1 (stereo not drawn) | 3.11%
NC1CCC(Nc2nccc(CCC(F)(F)F)n2)CC1 (stereo not drawn) | 2.17%
CCN(Cc1nc2c(cnn2C)c(=O)[nH]1)c1ccccc1C | -16.3%
CC(C)c1nc(CSc2nnc(C3CC3)n2CC(N)=O)no1 | 53.55%
Cc1cc(C)c(CNC(=O)C2CCN(c3cnccn3)CC2)c(=O)[nH]1 | -7.02%
O=C(Cc1ccsc1)N1CCC2(CCCN(CC3CCOCC3)C2)C1 (stereo not drawn) | 32.04%
CCCNC(=O)c1nc2c(o1)CN(C(=O)CN(C)C)C2 | -31.4%
CC(C)(C)NS(=O)(=O)c1ccc(NC(=O)C2CC2)cc1 | 17.2%
N#Cc1cccc(CN2Cc3nccn3CC(CN3CCCC3)C2)c1 (stereo not drawn) | 32.04%
COC(=O)CNC(=O)c1ccn(-c2ccc(Cl)c(Cl)c2)n1 | -14.28%
